Data on eight molecules can be found in PubChem BioAssay (NCI).

Holding throughout (test): NCI-60 one-dose screen, 48 h (100 = growth as untreated, 0 = no growth, -100 = all killed)
In one assay the test system is HCT-15 colon. The conditions noted are these: 10 µM unless noted.
For another assay, the system named is HT29 colon. The settings on record: 10 µM unless noted.
The subject of a further assay is SNB-19 CNS. The conditions noted are these: 10 µM unless noted.
The test system of the next assay is U251 CNS. The conditions noted are these: 10 µM unless noted.
A further assay concerns PC-3 prostate. The settings on record: 10 µM unless noted.
Another assay relates to SK-MEL-5 melanoma. The conditions noted are these: 10 µM unless noted.
Another assay deals with UACC-62 melanoma. The settings on record: 10 µM unless noted.
In the next assay the test system is LOX IMVI melanoma. The conditions noted are these: 10 µM unless noted.
A further assay has as its system SK-MEL-28 melanoma. The conditions noted are these: 10 µM unless noted.
For the next assay, the system named is SK-MEL-2 melanoma. The settings on record: 10 µM unless noted.
The test system of the next assay is EKVX NSCLC. The conditions noted are these: 10 µM unless noted.
The test system of another assay is SN12C renal. The conditions noted are these: 10 µM unless noted.
In another assay the test system is UO-31 renal. The settings on record: 10 µM unless noted.
The subject of the next assay is TK-10 renal. The conditions noted are these: 10 µM unless noted.
The next assay relates to ACHN renal. The conditions noted are these: 10 µM unless noted.
In the next assay the test system is CAKI-1 renal. The conditions noted are these: 10 µM unless noted.
Another assay concerns A498 renal. The conditions noted are these: 10 µM unless noted.
For a further assay, the system named is CCRF-CEM leukemia. The conditions noted are these: 10 µM unless noted.
A further assay deals with MOLT-4 leukemia. The settings on record: 10 µM unless noted.
A further assay has as its system SNB-75 CNS. The conditions noted are these: 10 µM.

Compounds without any hit were thinned out: in the full panel of roughly 83,000, 20% have a hit.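 Step 1: grow cells in 96-well plates. Step 2: add test compound at a single concentration. Step 3: incubate 48 h. Step 4: record percent growth.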 Unmarked numbers belong to inactive results. Calls of active or inactive are those of the source. Rule for the calls: active = growth percent below 10; inactive = the rest.

Take `O=C(NS(=O)(=O)c1ccccc1)n1cc(-c2ccncc2)c(-c2ccc(Cl)c(O)c2)n1`: the growth in the assay with HCT-15 colon is 103%; in the assay on HT29 colon it was 100%; in the assay with SNB-19 CNS, 111%; in the assay on U251 CNS, 110%; in the assay with PC-3 prostate, 93.4%; in the assay with SK-MEL-5 melanoma, 100%. In addition, the growth in the assay on UACC-62 melanoma was 59%; in the assay on LOX IMVI melanoma, 79.9%; with SK-MEL-28 melanoma, 63%; in the assay with SK-MEL-2 melanoma it was 64%; with EKVX NSCLC, 104%; in the assay with SN12C renal it was 97.4%. In addition, the growth in the assay on UO-31 renal was 112%; in the assay on TK-10 renal it was 101%; in the assay with ACHN renal, 86.8%; in the assay on CAKI-1 renal it was 99%; in the assay with A498 renal, 106%; in the assay on CCRF-CEM leukemia it was 89.8%. Besides, the growth in the assay on MOLT-4 leukemia is 82.7%.

Turning to `O=c1[nH]c(NCc2ccccc2)nc2nc(Nc3ccc(NC(=S)Nc4ccccc4)cc3)nc(-c3ccc(O)cc3O)c12`, the growth in the assay with HCT-15 colon was 105%; with HT29 colon it was 125%; with SNB-75 CNS, 91.7%; in the assay with SNB-19 CNS it was 91.9%; in the assay on U251 CNS it was 87.8%; with PC-3 prostate it was 109%. For the same molecule, the growth in the assay on SK-MEL-5 melanoma is 113%; in the assay with UACC-62 melanoma, 83%; in the assay with LOX IMVI melanoma, 101%; in the assay with SK-MEL-28 melanoma it was 91.5%; in the assay with SK-MEL-2 melanoma, 97.5%; with EKVX NSCLC it was 63.2%. Also, the growth was 97.4% in the assay with SN12C renal; 78.5% with UO-31 renal; 134% in the assay on TK-10 renal; 103% in the assay with ACHN renal; 77.3% in the assay on CAKI-1 renal; 101% in the assay on A498 renal. The values for the growth with CCRF-CEM leukemia and in the assay with MOLT-4 leukemia were 86.4% and 77.4%, respectively.

Take `O=C(Nc1ccc(Cl)c(Cl)c1)NS(=O)(=O)c1cnccc1Oc1ccc(F)cc1`: the growth in the assay on HCT-15 colon was 73.9%; with HT29 colon, 75.1%; with SNB-75 CNS it was 79%; in the assay with SNB-19 CNS, 57%; in the assay with U251 CNS it was 56.8%; in the assay on PC-3 prostate, 22.2%. Also, the growth in the assay with SK-MEL-5 melanoma is 108%; in the assay with UACC-62 melanoma it was 59.2%; in the assay on LOX IMVI melanoma, 83.3%; with SK-MEL-28 melanoma, 94.5%; with SK-MEL-2 melanoma, 64.3%; with EKVX NSCLC, 15.1%. For the same molecule, the growth with SN12C renal was 76.3%; in the assay on UO-31 renal it was 67.4%; in the assay with TK-10 renal it was 42.3%; with ACHN renal it was 43.5%; with CAKI-1 renal, 5.6% (active); in the assay with A498 renal, 33.7%. Also, the growth with CCRF-CEM leukemia was 2.81% (active); with MOLT-4 leukemia, 52.3%.

As for `Cn1cc(-c2cnc3ccc(NC(=O)Nc4ccc(F)c(Br)c4)cc3n2)cn1`, the growth in the assay with HCT-15 colon was 19.3%; in the assay with HT29 colon, 40%; in the assay with SNB-19 CNS, 57.7%; in the assay with U251 CNS, 44.9%; with PC-3 prostate, 0.663% (active); with SK-MEL-5 melanoma, -9.12% (active). The growth is -41.2% (active) in the assay on UACC-62 melanoma; 4.06% (active) with LOX IMVI melanoma; 50.1% in the assay with SK-MEL-28 melanoma; -3.42% (active) with SK-MEL-2 melanoma; 29.7% in the assay on EKVX NSCLC; 46.1% in the assay with SN12C renal. The growth with UO-31 renal is 16.9%; in the assay on TK-10 renal, 52%; in the assay on ACHN renal it was 20.2%; in the assay on CAKI-1 renal it was 12.8%; in the assay with A498 renal, 16.5%; in the assay on CCRF-CEM leukemia, 4.33% (active). In addition, the growth in the assay on MOLT-4 leukemia was -21.2% (active).

Take `COc1ccncc1S(=O)(=O)NC(=O)Nc1ccc(Cl)c(Cl)c1`: the growth was 101% in the assay with HCT-15 colon; 102% with HT29 colon; 78.3% in the assay on SNB-75 CNS; 96.8% with SNB-19 CNS; 94.9% in the assay on U251 CNS; 120% in the assay with SK-MEL-5 melanoma. In addition, the growth with UACC-62 melanoma is 66.7%; with LOX IMVI melanoma, 64.9%; in the assay with SK-MEL-28 melanoma, 120%; with SK-MEL-2 melanoma it was 92.9%; in the assay with EKVX NSCLC, 84.7%; in the assay on SN12C renal it was 94.5%. Further, the growth in the assay on UO-31 renal is 66.7%; with TK-10 renal, 113%; in the assay on ACHN renal, 85.2%; in the assay with CAKI-1 renal it was 84.4%; in the assay on A498 renal it was 96.3%; in the assay with CCRF-CEM leukemia, 81.7%. In the assay on MOLT-4 leukemia, the growth is 83.5%.

Consider `Cc1ccc(C(=O)C2=Cc3cc4ccccc4n3Cc3cnnn32)cc1`, for which the growth in the assay with HCT-15 colon is 107%; with HT29 colon it was 106%; in the assay with SNB-19 CNS, 93%; in the assay on U251 CNS it was 100%; with PC-3 prostate, 87.7%; in the assay with SK-MEL-5 melanoma, 93.5%. In addition, the growth was 85.1% in the assay with UACC-62 melanoma; 110% with LOX IMVI melanoma; 102% with SK-MEL-28 melanoma; 94.4% in the assay with SK-MEL-2 melanoma; 107% with EKVX NSCLC; 94.5% in the assay with SN12C renal. The growth is 95.8% with UO-31 renal; 94.9% in the assay with TK-10 renal; 109% with ACHN renal; 101% in the assay with CAKI-1 renal; 107% with A498 renal; 103% in the assay with CCRF-CEM leukemia. In addition, the growth in the assay with MOLT-4 leukemia was 101%.

Turning to `CC(=O)Nc1ccc(/C=C/C(=O)c2ccccc2)cc1`, the growth in the assay with HCT-15 colon was 91.9%; with HT29 colon it was 83.8%; in the assay with SNB-19 CNS it was 77.7%; with U251 CNS, 74.7%; in the assay with PC-3 prostate, 66.8%; with SK-MEL-5 melanoma, 100%. In addition, the growth is 96.6% in the assay on UACC-62 melanoma; 93% in the assay on LOX IMVI melanoma; 103% in the assay on SK-MEL-28 melanoma; 107% in the assay with SK-MEL-2 melanoma; 112% with EKVX NSCLC; 87.5% with SN12C renal. In addition, the growth is 71.3% with UO-31 renal; 110% in the assay with TK-10 renal; 95.3% with ACHN renal; 104% with CAKI-1 renal; 73.4% in the assay with A498 renal; 31% with CCRF-CEM leukemia. For the same molecule, the growth in the assay on MOLT-4 leukemia is 75.5%.

Turning to `COc1cc(C2NN=C3c4ccccc4CCC32)cc(OC)c1OC` (stereo not given), the growth was 72.4% with HCT-15 colon; 105% with HT29 colon; 59.8% in the assay on SNB-75 CNS; 79.3% in the assay with SNB-19 CNS; 94.7% in the assay with U251 CNS; 75.2% with PC-3 prostate. Moreover, the growth in the assay with SK-MEL-5 melanoma was 72.2%; with UACC-62 melanoma, 69.8%; in the assay on LOX IMVI melanoma it was 82.4%; in the assay with SK-MEL-28 melanoma, 101%; with SK-MEL-2 melanoma, 76.9%; with EKVX NSCLC, 72.6%. The growth in the assay with SN12C renal is 77.7%; with UO-31 renal, 41.4%; with TK-10 renal, 94.1%; in the assay with ACHN renal, 80.3%; in the assay on CAKI-1 renal, 65%; with A498 renal, 89.6%. Further, the growth is 1.98% (active) with CCRF-CEM leukemia and 60.5% in the assay with MOLT-4 leukemia.
